# From PubChem BioAssay (NCATS)
# Records with an inconclusive call do not appear. Entries that show only a call come without a potency. The source made the active and inactive calls. The call rests on the fitted dose curve; in most records, active means well fitted inhibition curve with a large enough effect; inconclusive means small, poorly fitted or top-dose-only effect; inactive means flat fitted curve, though single readings scatter.
# Tests used:
# Assay in all cases: qHTS profiling for inhibitors of Plasmodium falciparum proliferation (AID 504749); further: nearly all actives have a fitted effect of over 60% in size
# Settings in all cases: P. falciparum in erythrocytes, SYBR Green DNA, 72 h; series mostly up to 28.7 µM
# CP335 = system: CP335
# Method in brief: (§1)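 Each compound contacts P. falciparum-infected red blood cells for 72 h at 37 C; lysis buffer (Tris, EDTA, saponin, Triton X, SYBR Green I) is added and fluorescence measured next morning; values normalized to controls.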
# DFO2036 = system: DFO2036
# Method in brief: as §1
# DIV14 = system: DIV14
# Method in brief: as §1
# DIV17 = system: DIV17
# Method in brief: as §1
# DIV30 = system: DIV30
# Method in brief: as §1
# FAB9 = system: FAB9
# Method in brief: as §1
# CP325 = system: CP325
# Method in brief: as §1
# CP329 = system: CP329
# Method in brief: as §1
# ECU = system: ECU
# Method in brief: as §1
# Dd2 = system: Dd2
# Method in brief: as §1
# Potency means the concentration at half of the fitted maximal effect.
SMILES,Potency (CP335),Potency (DFO2036),Potency (DIV14),Potency (DIV17),Potency (DIV30),Potency (FAB9),Potency (CP325),Potency (CP329),Potency (ECU),Potency (Dd2)
CN(C)CCCN1c2ccccc2Sc2ccc(Cl)cc21,13.5 µM (active),inactive,3.01 µM (active),4.78 µM (active),9.53 µM (active),inactive,–,–,–,–
CCOC(CN1CCN(CC(C)C(=O)c2ccccc2)CC1)c1ccccc1 (stereo unspecified),–,inactive,–,–,inactive,inactive,inactive,inactive,inactive,–
CN1CCC[C@@H]1Cc1c[nH]c2ccc(CCS(=O)(=O)c3ccccc3)cc12,–,inactive,9.53 µM (active),7.57 µM (active),–,inactive,–,inactive,–,12.6 µM (active)
CCCCN1CCCC[C@H]1C(=O)Nc1c(C)cccc1C,–,inactive,inactive,inactive,inactive,inactive,inactive,inactive,inactive,inactive
CNCCC(Oc1ccc(C(F)(F)F)cc1)c1ccccc1 (stereo unspecified),–,inactive,3.01 µM (active),6.75 µM (active),6.75 µM (active),inactive,–,inactive,–,–
NCC(=O)CCC(=O)O,–,inactive,inactive,inactive,inactive,inactive,inactive,inactive,inactive,inactive
CN1CCCCC1CCN1c2ccccc2Sc2ccc(S(C)=O)cc21 (stereo unspecified),–,inactive,7.57 µM (active),12 µM (active),–,inactive,inactive,inactive,inactive,–
OCc1cc(C(O)CNCCCCCCOCCCCc2ccccc2)ccc1O (stereo unspecified),–,inactive,–,–,–,inactive,inactive,inactive,inactive,inactive
CC(C(O)c1ccc(O)cc1)N1CCC(Cc2ccccc2)CC1 (stereo unspecified),10.7 µM (active),–,13.5 µM (active),15.1 µM (active),–,inactive,15.1 µM (active),–,–,8.91 µM (active)
CCN(CC)CCNC(C(=O)OCCC(C)C)c1ccccc1 (stereo unspecified),–,–,4.26 µM (active),7.57 µM (active),–,inactive,–,–,–,7.08 µM (active)
Cc1c(O)cccc1C(=O)N[C@@H](CSc1ccccc1)[C@H](O)CN1C[C@H]2CCCC[C@H]2C[C@H]1C(=O)NC(C)(C)C,–,–,16.9 µM (active),–,15.1 µM (active),inactive,–,inactive,11.2 µM (active),11.2 µM (active)
[Cl][In]([Cl])[Cl],–,–,–,–,15.1 µM (active),–,–,inactive,–,11.2 µM (active)
CNC(=O)Oc1ccc2c(c1)[C@]1(C)CCN(C)[C@@H]1N2C,7.57 µM (active),2.24 µM (active),–,4.26 µM (active),–,2 µM (active),–,–,1.78 µM (active),–
COCCOC(=O)C1=C(C)NC(C)=C(C(=O)OC/C=C/c2ccccc2)C1c1cccc([N+](=O)[O-])c1 (stereo unspecified),9.53 µM (active),–,13.5 µM (active),8.49 µM (active),–,inactive,–,–,10 µM (active),12.6 µM (active)
Oc1ccc(C(O)CNCCCCCCNCC(O)c2ccc(O)c(O)c2)cc1O (stereo unspecified),9.53 µM (active),inactive,10.7 µM (active),15.1 µM (active),–,inactive,–,–,–,10 µM (active)
NC(=O)N/N=C/c1ccc([N+](=O)[O-])o1,–,–,–,–,–,inactive,–,inactive,–,10 µM (active)
c1ccc(CN(CC2=NCCN2)c2ccccc2)cc1,–,–,6.75 µM (active),7.57 µM (active),–,inactive,inactive,inactive,–,12.6 µM (active)
Nc1ccc(S(=O)(=O)Nc2ccc(Cl)nn2)cc1,–,–,inactive,inactive,inactive,–,inactive,inactive,–,–
CN1CCN(C2Cc3ccccc3Sc3ccc(Cl)cc32)CC1 (stereo unspecified),–,inactive,–,–,–,inactive,inactive,inactive,–,–
CSc1ccc2c(c1)C(N1CCN(C)CC1)Cc1ccccc1S2 (stereo unspecified),–,–,10.7 µM (active),15.1 µM (active),–,inactive,–,–,–,–
NCCNCCNCCN,–,inactive,inactive,inactive,inactive,inactive,inactive,inactive,inactive,inactive
